# Data reported in PubChem BioAssay (NCATS).
# Results filed as inconclusive are left out. Active and inactive are the calls of the source. Unless noted, calls come from the whole dose curve; as a rule, active = well fitted curve in the direction sought with a large enough effect; inconclusive = small, poorly fitted or top-dose-only effect, or another doubt; inactive = no such curve, though single readings can be large; an effect the other way counts as inactive or inconclusive.
# Key:
# [1] = Primary qHTS for small molecule stabilizers of the endoplasmic reticulum resident proteome: Secreted ER Calcium Modulated Protein (SERCaMP) assay (AID 1508630); note: % is set by controls: 0 for no effect and ±100 for the full control effect
# Method in brief: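 GLuc-SERCaMP-expressing SH-SY5Y cells, pretreated 16 h with compound, are challenged with thapsigargin to empty ER calcium stores; after 4 h, coelenterazine is added directly to the medium and luminescence is imaged.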
# [2] = target: Lysosomal acid glucosylceramidase (Homo sapiens) (UniProt P04062); assay: Glucocerebrosidase-p2 (AID 348; in the data active = potency below about 10 µM; note: potency is the fitted concentration of half-maximal effect); settings: purified GBA, blue fluorogenic substrate, 40 min
# Lysosomal acid glucosylceramidase (Homo sapiens), sequence (P04062 whole entry, looked up): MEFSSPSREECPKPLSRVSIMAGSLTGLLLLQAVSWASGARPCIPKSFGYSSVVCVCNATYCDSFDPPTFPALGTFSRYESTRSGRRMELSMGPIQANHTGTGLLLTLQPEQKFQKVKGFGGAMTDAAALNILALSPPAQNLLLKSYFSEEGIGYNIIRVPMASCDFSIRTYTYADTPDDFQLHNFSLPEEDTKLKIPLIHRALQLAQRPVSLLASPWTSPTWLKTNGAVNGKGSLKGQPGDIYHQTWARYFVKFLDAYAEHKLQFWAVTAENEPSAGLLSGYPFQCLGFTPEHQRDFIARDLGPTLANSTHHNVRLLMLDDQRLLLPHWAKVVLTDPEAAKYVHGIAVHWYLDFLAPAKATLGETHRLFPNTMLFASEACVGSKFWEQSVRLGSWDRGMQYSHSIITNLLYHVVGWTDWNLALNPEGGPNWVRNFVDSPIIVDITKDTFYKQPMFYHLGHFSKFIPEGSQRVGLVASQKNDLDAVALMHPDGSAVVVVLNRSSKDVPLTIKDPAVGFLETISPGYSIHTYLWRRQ
# Method in brief: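 Compounds titrated from 0.6 nM upwards against 0.2 nM enzyme in pH 5.9 citric acid/KH2PO4, taurocholate, tween-20; blue fluorogenic substrate 80 uM, 40 min room temperature, stopped and read Ex 365/Em 440 for AC50.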
# [3] = AP1 Signaling Pathway (AID 357; active = well fitted curve in either direction with a large enough effect, not every such curve was filed as active;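 note: ME-180 reporter cells stimulated with EGF at its EC50 level; % is set by controls: 0 for no effect and ±100 for the full control effect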); settings: ME-180 AP-1-bla reporter, EGF-induced, beta-lactamase ratio, 5 h; at 7.69 µM (top of the series) unless noted
# Method in brief: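 Cells are seeded overnight, exposed to compound titrations and an EC50 level of EGF for 5 hours at 37 °C, then loaded with CCF4 dye for 2.5 hours. Beta-lactamase activity under the AP-1 element is read as a blue/green ratio.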
# [4] = target: Cytochrome P450 1A2 (Homo sapiens) (UniProt P05177); assay: p450-cyp1a2 (AID 410; calls by dose curve; note: potency is the fitted concentration of half-maximal effect;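 for activity change, negative = inhibition: -100% = full effect of reference inhibitor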)
# Cytochrome P450 1A2 (Homo sapiens), sequence (P05177 whole entry, looked up): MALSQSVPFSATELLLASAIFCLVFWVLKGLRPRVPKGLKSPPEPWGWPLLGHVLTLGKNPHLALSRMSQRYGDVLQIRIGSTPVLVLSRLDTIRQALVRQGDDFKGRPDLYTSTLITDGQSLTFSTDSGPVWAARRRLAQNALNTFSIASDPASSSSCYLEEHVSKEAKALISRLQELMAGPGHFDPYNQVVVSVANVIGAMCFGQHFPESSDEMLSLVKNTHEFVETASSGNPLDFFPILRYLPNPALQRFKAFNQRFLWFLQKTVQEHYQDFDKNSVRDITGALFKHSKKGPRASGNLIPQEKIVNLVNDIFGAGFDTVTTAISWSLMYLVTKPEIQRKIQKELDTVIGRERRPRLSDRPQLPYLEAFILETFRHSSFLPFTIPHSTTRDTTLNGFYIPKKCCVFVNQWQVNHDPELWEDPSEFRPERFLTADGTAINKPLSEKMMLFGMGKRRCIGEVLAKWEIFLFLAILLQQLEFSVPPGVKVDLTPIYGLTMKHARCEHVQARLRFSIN
# Method in brief: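 20nM CYP1A2 with 100uM Luciferin-ME (at Km) in 100mM KPO4; compound preincubated 10 min, NADPH regeneration added, 60 min at room temperature. Luciferin quantified by luminescence after detection reagent; normalized to 57 uM furafylline.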
# [5] = NFAT Signaling Pathway (AID 444; active = well fitted curve in either direction with a large enough effect, not every such curve was filed as active;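 note: carbachol stimulus at about its EC50 of 1 µM final; % is set by controls: 0 for no effect and ±100 for the full control effect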); settings: Jurkat NFAT-bla M1, carbachol, beta-lactamase ratio, 5 h; at 7.69 µM (top of the series) unless noted
# Method in brief: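 Jurkat cells with NFAT-driven β-lactamase reporter and co-expressed M1 receptor, stimulated with carbachol (final 1 uM, ~EC50), compound titration, 5 h at 37 °C. CCF4 loaded 1 h at RT; 460/530 nm ratio gave %activity and AC50.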
# [6] = Stat Signaling Pathway (AID 446; active = well fitted curve in either direction with a large enough effect, not every such curve was filed as active;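 note: ME-180 cervical cancer cells given 40 pM IL-6 alongside compound; SIE-controlled beta-lactamase reporter measured as 460/530 nm FRET emission ratio; % is set by controls: 0 for no effect and ±100 for the full control effect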); settings: ME-180 SIE beta-lactamase reporter, IL-6 stimulated, 5 h; at 7.69 µM (top of the series) unless noted
# Method in brief: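 ME-180 SIE-bla cells; overnight plating; cpd + IL-6 40 pM, 5 h, 37 C; LiveBLAzer 2.5 h RT; 460/530 nm emission ratio. Normalized to 300 pM IL-6 and 125 nM JAK inhibitor controls.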
# [7] = target: Glucocorticoid receptor (Homo sapiens) (UniProt P04150); assay: GR-EFC Redistribution (AID 451; calls by dose curve; note: potency is the fitted concentration of half-maximal effect); settings: CHO-K1 GR-EFC translocation, beta-gal luminescence, 2 h
# Glucocorticoid receptor (Homo sapiens), sequence (P04150 whole entry, looked up, the tested form may be a part): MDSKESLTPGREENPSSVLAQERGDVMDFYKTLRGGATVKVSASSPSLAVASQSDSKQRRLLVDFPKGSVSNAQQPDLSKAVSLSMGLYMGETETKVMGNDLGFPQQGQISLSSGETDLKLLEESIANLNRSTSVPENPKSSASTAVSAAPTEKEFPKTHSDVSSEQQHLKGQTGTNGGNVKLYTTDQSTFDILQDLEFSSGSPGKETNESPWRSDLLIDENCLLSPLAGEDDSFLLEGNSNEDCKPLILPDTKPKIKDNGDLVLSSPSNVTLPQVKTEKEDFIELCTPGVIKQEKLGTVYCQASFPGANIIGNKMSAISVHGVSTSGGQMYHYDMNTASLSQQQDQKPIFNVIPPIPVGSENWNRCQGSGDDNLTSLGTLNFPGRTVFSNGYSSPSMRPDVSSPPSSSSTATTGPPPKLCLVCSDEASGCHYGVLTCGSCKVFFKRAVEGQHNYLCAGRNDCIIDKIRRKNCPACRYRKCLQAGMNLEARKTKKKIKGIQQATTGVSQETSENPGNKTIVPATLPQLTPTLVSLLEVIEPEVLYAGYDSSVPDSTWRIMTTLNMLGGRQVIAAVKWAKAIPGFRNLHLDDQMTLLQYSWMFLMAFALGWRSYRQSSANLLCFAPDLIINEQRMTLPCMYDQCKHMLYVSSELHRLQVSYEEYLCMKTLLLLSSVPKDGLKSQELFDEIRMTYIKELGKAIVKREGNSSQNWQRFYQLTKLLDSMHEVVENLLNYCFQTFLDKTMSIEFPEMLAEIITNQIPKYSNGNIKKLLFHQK
# Method in brief: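 CHO-K1 cells expressing nuclear EA and GR-ED fragments of b-gal; compounds titrated up to 46 uM final, 2 h at 37 C. GR nuclear translocation read as complemented b-gal luminescence after 1 h RT detection.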
# [8] = target: 3',5'-cyclic-AMP phosphodiesterase 4B (Homo sapiens) (UniProt Q07343); assay: qHTS Assay for Inhibitors of PDE-IV (AID 607; active = well fitted activation curve with a large enough effect in the main read-out, with a control signal flat, not every such curve was filed as active; note: % of control where 0% means no effect)
# 3',5'-cyclic-AMP phosphodiesterase 4B (Homo sapiens), sequence (Q07343 whole entry, looked up): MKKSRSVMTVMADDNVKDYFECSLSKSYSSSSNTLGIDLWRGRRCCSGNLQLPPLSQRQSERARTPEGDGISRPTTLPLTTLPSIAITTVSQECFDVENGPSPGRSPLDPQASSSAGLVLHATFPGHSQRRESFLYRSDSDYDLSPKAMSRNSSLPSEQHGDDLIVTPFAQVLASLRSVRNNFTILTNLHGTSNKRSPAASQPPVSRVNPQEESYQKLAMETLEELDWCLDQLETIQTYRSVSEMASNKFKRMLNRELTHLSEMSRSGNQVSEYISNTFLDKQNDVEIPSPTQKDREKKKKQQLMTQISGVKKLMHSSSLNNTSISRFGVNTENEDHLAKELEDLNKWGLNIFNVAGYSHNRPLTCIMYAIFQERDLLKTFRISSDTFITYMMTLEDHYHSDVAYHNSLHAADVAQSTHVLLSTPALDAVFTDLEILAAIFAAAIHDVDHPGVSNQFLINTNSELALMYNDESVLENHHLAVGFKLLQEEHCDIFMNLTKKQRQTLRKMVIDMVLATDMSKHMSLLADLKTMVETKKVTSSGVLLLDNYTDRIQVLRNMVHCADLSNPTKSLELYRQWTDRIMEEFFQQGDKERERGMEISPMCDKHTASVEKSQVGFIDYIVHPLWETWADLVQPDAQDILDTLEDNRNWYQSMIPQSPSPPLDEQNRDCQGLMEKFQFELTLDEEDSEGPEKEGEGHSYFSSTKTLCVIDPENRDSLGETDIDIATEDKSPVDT
# Method in brief: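 ACTOne HEK293 cells carry a modified cAMP-gated CNG channel and express endogenous PDE4; plated 1000 cells/well, compounds up to 22.9 uM final. Membrane-potential dye fluorescence (ex 535/em 590) was read; parental cells received 10 uM forskolin + 100 uM RO 20-1724.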
# [9] = qHTS Assay for Lipid Storage Modulators (AID 1519; calls by dose curve); settings: Drosophila S3 cells, BODIPY lipid droplet/cell ratio, laser cytometry, cells loaded with oleic acid; for activity change, negative = inhibition: at 57.5 µM (top of the series)
# Method in brief: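 Cells seeded at 5,000 per well were treated with compounds over a concentration series and loaded with oleic acid (400 uM, as added). Lipid droplet fluorescence (488 nm excitation, 500-530 nm channel) was read by laser-scanning cytometry and normalized to 20 uM Triacsin C.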
# [10] = target: Rap guanine nucleotide exchange factor 3 (Homo sapiens) (UniProt O95398); assay: Confirmatory qHTS for agonist of cAMP-regulated guanine nucleotide exchange factor 3 (EPAC1) (AID 1645881);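 note: EPAC1 catalysed release of BODIPY-GDP from Rap1B seen as fluorescence loss; 100% = effect of cAMP agonist control; nearly all actives have a fitted effect of over 75% in size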
# [11] = target: Rap guanine nucleotide exchange factor 4 (Homo sapiens) (UniProt Q8WZA2); assay: Confirmatory qHTS for agonist of cAMP-regulated guanine nucleotide exchange factor 4 (EPAC2) (AID 1645884);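 note: nucleotide exchange releases bodipy-GDP from Rap1 and this lowers its fluorescence; % is set by controls: 0 for no effect and ±100 for the full control effect; nearly all actives have a fitted effect of over 65% in size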
# Rap guanine nucleotide exchange factor 4 (Homo sapiens), sequence (Q8WZA2 whole entry, looked up): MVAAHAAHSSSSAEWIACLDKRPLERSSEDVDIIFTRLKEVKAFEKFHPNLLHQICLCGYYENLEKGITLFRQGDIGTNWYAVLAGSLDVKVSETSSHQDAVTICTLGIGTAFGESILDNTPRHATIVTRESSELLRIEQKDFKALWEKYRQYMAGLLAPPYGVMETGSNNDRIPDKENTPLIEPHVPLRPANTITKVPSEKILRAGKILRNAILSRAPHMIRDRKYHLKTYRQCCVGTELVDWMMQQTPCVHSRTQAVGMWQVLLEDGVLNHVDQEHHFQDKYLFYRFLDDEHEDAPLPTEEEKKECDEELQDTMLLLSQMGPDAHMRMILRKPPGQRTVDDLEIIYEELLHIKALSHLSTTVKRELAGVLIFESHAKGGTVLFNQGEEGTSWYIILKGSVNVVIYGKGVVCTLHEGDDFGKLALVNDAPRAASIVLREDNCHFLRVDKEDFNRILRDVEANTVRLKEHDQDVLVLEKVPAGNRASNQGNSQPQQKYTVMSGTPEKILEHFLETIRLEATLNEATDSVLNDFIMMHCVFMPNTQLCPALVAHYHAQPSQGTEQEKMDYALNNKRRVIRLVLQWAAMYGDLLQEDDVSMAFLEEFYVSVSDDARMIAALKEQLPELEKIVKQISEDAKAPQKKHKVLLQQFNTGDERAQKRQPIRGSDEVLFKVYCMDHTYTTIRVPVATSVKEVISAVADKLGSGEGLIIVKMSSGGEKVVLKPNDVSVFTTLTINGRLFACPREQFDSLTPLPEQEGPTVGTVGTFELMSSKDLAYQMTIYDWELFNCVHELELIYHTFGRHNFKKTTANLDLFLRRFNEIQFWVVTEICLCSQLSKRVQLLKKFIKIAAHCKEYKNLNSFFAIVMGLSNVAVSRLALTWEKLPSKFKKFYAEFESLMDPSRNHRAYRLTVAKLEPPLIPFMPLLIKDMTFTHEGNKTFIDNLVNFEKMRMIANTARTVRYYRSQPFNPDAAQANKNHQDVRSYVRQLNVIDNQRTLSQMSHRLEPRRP
# [12] = target: Rap guanine nucleotide exchange factor 4 (Homo sapiens) (UniProt Q8WZA2); assay: Confirmatory qHTS for antagonist of cAMP-regulated guanine nucleotide exchange factor 4 (EPAC2) (AID 1645885); note: % is set by controls: 0 for no effect and ±100 for the full control effect; nearly all actives have a fitted effect of over 25% in size
# [13] = target: Glucocorticoid receptor (Homo sapiens) (UniProt P04150); assay: GR-GFP Redistribution (AID 450;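 active = compounds whose dose series gives a full or clear partial fitted curve of increased nuclear translocation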; note: potency is the fitted concentration of half-maximal effect); settings: U2OS GR-GFP nuclear translocation, laser cytometry, 2 h
# [14] = target: Mitogen-activated protein kinase 10 (Mus musculus) (UniProt Q61831); assay: JNK3 AlphaScreen Assay (AID 530; active = well fitted curve in either direction with a large enough effect, not every such curve was filed as active)
# Method in brief: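 Pre-activated (IL-1β/TNFα) JNK3 in HepG2 lysates phosphorylates biotin-GST-cJun(1-79), 10 uM ATP; anti-phospho-cJun(Ser73) AlphaScreen read at room temperature, pH 7.6 Tris buffer. Compounds pre-incubated 15 min as titrations.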
# [15] = target: Cytochrome P450 3A4 (Homo sapiens) (UniProt P08684); assay: qHTS Assay for Inhibitors and Substrates of Cytochrome P450 3A4 (AID 884); note: potency is the fitted concentration of half-maximal effect; nearly all actives have a fitted effect of over 50% in size
# Method in brief: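 20 nM human CYP3A4 with 25 uM Luciferin-PPXE (at KM) in 200 mM KPO4, preincubated 10 min with compound; NADPH regeneration started a 60 min RT reaction. Luciferin detected by luminescence, normalized to 57 uM ketoconazole as full inhibition.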
# [16] = target: Cytochrome P450 3A4 (Homo sapiens) (UniProt P08684); assay: qHTS Assay for Activators of Cytochrome P450 3A4 (AID 885); note: nearly all actives have a fitted effect of over 65% in size
# Method in brief: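 20nM CYP3A4 + 25uM Luciferin-PPXE (=KM), 200mM KPO4; cpd 10 min RT; NADPH regen, 60 min RT; stop w/ detection buffer, 20 min; luminescence. Normalized to 57 uM ketoconazole.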
# [17] = target: Dual specificity protein kinase CLK4 (Homo sapiens) (UniProt Q9HAZ1); assay: qHTS Assay for Inhibitors of CDC-like Kinase 4 (Kinase-Glo Assay) (AID 1770); note: % is set by controls: 0 for no effect and ±100 for the full control effect; nearly all actives have a fitted effect of over 65% in size
# Dual specificity protein kinase CLK4 (Homo sapiens), sequence (Q9HAZ1 whole entry, looked up): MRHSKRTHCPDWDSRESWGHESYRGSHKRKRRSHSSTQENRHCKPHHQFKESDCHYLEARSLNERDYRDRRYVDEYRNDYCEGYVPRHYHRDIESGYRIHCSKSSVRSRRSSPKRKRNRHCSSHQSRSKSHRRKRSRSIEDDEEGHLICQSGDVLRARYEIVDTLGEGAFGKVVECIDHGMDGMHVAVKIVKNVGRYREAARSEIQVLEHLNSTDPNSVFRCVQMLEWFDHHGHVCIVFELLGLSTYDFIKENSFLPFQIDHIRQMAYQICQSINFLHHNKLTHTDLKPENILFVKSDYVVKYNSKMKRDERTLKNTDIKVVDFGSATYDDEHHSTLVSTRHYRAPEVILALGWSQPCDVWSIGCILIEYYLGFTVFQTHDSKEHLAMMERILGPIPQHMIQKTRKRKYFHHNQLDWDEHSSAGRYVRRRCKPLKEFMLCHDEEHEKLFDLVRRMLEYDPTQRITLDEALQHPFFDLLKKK
# Method in brief: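 Recombinant human Clk4 (25 nM) phosphorylated RS repeat peptide (100 uM) with 1 uM ATP in Tris pH 7.5/MgCl2/EGTA/DTT/Triton buffer for 4.5 h at room temperature. Residual ATP was quantified by Kinase-Glo luciferase luminescence.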
# [18] = target: Dual specificity protein kinase CLK4 (Homo sapiens) (UniProt Q9HAZ1); assay: qHTS Assay for Inhibitors of CDC-like Kinase 4 (ADP-Glo Assay) (AID 1771); note: % is set by controls: 0 for no effect and ±100 for the full control effect; nearly all actives have a fitted effect of over 70% in size
# Method in brief: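 25 nM Clk4 with 100 uM RS repeat peptide and 1 uM ATP (final) in buffer with 2 mM MgCl2, 0.5 mM EGTA, 2.5 mM DTT, 0.01% Triton X-100; 1 h at room temperature; ADP-Glo luminescence for ADP formed.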
# [19] = target: Dual specificity protein kinase CLK4 (Homo sapiens) (UniProt Q9HAZ1); assay: qHTS Assay for Inhibitors of CDC-like Kinase 4 (ADP-FP Assay) (AID 1795); note: % is set by controls: 0 for no effect and ±100 for the full control effect; nearly all actives have a fitted effect of over 60% in size
# Method in brief: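 Recombinant human Clk4 (6.25 nM) phosphorylated RS repeat peptide (100 uM) with 1 uM ATP in Tris pH 7.5/MgCl2/EGTA/DTT/Triton buffer for one hour. ADP was quantified by Transcreener competitive fluorescence polarization against an ADP calibration curve.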
# [20] = target: Ubiquitin carboxyl-terminal hydrolase 1 (Homo sapiens) (UniProt O94782); assay: Inhibitors of USP1/UAF1: Pilot qHTS (AID 504865); note: nearly all actives have a fitted effect of over 35% in size; note: potency is the fitted concentration of half-maximal effect
# Ubiquitin carboxyl-terminal hydrolase 1 (Homo sapiens), sequence (O94782 whole entry, looked up): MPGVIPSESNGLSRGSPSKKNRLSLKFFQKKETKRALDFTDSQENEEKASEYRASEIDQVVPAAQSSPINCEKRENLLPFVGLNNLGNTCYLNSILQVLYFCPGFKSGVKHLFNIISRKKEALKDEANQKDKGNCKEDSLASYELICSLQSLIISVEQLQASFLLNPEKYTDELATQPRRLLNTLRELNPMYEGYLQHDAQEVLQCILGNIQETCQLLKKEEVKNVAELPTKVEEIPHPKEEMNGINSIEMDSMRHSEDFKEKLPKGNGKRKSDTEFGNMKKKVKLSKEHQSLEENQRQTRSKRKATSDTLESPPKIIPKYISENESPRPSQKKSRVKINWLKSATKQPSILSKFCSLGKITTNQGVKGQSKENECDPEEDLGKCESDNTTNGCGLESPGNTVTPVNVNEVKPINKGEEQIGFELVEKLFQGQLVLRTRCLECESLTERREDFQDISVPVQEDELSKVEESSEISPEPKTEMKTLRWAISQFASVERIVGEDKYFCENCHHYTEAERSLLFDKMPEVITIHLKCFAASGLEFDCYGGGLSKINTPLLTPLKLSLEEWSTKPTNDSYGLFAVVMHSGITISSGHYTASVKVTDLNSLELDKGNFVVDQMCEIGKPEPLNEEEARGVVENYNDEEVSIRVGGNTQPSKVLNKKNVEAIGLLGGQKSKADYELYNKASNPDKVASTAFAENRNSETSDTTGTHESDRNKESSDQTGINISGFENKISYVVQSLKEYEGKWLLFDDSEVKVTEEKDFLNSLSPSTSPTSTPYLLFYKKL
# Method in brief: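 USP1/UAF1 complex (1nM) preincubated with compound 15 min at room temperature, then Ub-Rho substrate (150nM final) added. Fluorescence read kinetically at 480/540 nm, 6 reads every 60 seconds. Buffer: 50mM HEPES pH 7.8, 0.5mM EDTA, 0.1 mg/ml BSA, 1mM TCEP, 0.01% Tween-20.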
# [21] = measured here: cell count channel max response
# [22] = measured here: lipid channel max response
smiles,measurement,setting,value
C[C@H]1CC[C@@H]2N(C1)C[C@H]1[C@@H]3C[C@H]4[C@@H](C/C(=N\O)[C@H]5C[C@@H](O)CC[C@@]54C)[C@@H]3CC[C@H]1[C@]2(C)O,Potency,[1],inactive
COCC(=O)N1CCC2(CC1)CN(c1ccccn1)C2,Potency,[2],> 11.4 µM (inactive)
same,"activity change, negative = inhibition",[3],-0.233% (inactive)
same,Potency,[4],inactive
same,"activity change, negative = inhibition",[5],1.7% (inactive)
same,"activity, negative = inhibition",[6],9.91% (inactive)
same,Potency,[7],> 46 µM (inactive)
same,Potency,[8],inactive
same,"activity change, negative = inhibition",[9],1.23% (inactive)
same,max response,[9]; [21],1.59%
same,max response,[9]; [22],3.63%
same,Potency,[1],inactive
same,outcome,[10],inactive
same,outcome,[11],inactive
same,Potency,[12],inactive
C[C@@H]1CCC2C(C)(C)C3CC21CC[C@@]3(C)O (some centres undefined),Potency,[1],inactive
COc1cccc(C(=O)CC2c3c(c(Br)c4c(c3OC)OCO4)CCN2C)c1 (centres undefined),Potency,[1],inactive
COC(=O)C1=COC(O[C@H]2OC(CO)[C@H](O)C(O)C2O)[C@H]2C1C(=O)C[C@@H]2C (some centres undefined),Potency,[1],inactive
O=CN1CCc2c([nH]c3ccccc23)C1c1cccc2cccnc12 (centres undefined),Potency,[1],inactive
COc1cccc2c3c(c(C)nc12)CC(CO)O3 (centres undefined),Potency,[1],inactive
C[C@@H]1C(=O)CC2C(C)(C)CCC[C@]2(C)[C@@]1(O)CCc1ccoc1 (some centres undefined),Potency,[1],inactive
O=C1CCCC2[C@@H]3CCC[N@+]4([O-])CCC[C@H](CN12)C34 (some centres undefined),Potency,[1],inactive
COCCNc1ncncc1-c1c(C)noc1C,Potency,[2],> 11.4 µM (inactive)
same,"activity change, negative = inhibition",[3],8.31% (inactive)
same,Potency,[4],inactive
same,"activity change, negative = inhibition",[5],-1.26% (inactive)
same,"activity, negative = inhibition",[6],0.118% (inactive)
same,Potency,[13],> 46 µM (inactive)
same,Potency,[7],> 46 µM (inactive)
same,outcome,[14],inactive
same,Potency,[8],inactive
same,Potency,[15],5.01 µM (active)
same,Potency,[16],inactive
same,"activity change, negative = inhibition",[9],3.6% (inactive)
same,max response,[9]; [21],19.7%
same,max response,[9]; [22],24.5%
same,Potency,[17],inactive
same,Potency,[18],inactive
same,Potency,[19],inactive
same,Potency,[20],inactive
same,Potency,[1],inactive
N#Cc1cccc(-c2nc3cnc(N4CCOCC4)nc3n(C[C@H]3CCCO3)c2=O)c1,Potency,[2],> 11.4 µM (inactive)
same,"activity change, negative = inhibition",[3],-1.16% (inactive)
same,Potency,[4],0.794 µM (active)
same,"activity change, negative = inhibition",[5],1.23% (inactive)
same,"activity, negative = inhibition",[6],6.63% (inactive)
same,Potency,[13],> 9.22 µM (inactive)
same,Potency,[7],> 46 µM (inactive)
same,outcome,[14],inactive
same,Potency,[8],inactive
same,"activity change, negative = inhibition",[9],4.04% (inactive)
same,max response,[9]; [21],10%
same,max response,[9]; [22],11.4%
same,Potency,[17],inactive
same,Potency,[18],inactive
same,Potency,[19],inactive
same,Potency,[20],inactive
same,Potency,[1],inactive
CC(C)=CCC1=C(O)c2ccccc2C(=O)C1=O,"activity change, negative = inhibition",[9],-0.846% (inactive)
same,max response,[9]; [21],-0.752%
same,max response,[9]; [22],0.642%
same,Potency,[20],35.5 µM (active)
same,Potency,[1],inactive
N#CCCn1c(=O)cnc2cnc(Oc3ccccc3)nc21,Potency,[2],> 11.4 µM (inactive)
same,"activity change, negative = inhibition",[3],-16.3% (inactive)
same,Potency,[4],15.8 µM (active)
same,"activity change, negative = inhibition",[5],11.7% (inactive)
same,"activity, negative = inhibition",[6],-2.6% (inactive)
same,Potency,[13],> 9.22 µM (inactive)
same,Potency,[7],> 46 µM (inactive)
same,outcome,[14],inactive
same,"activity change, negative = inhibition",[9],5.36% (inactive)
same,max response,[9]; [21],9.06%
same,max response,[9]; [22],13.1%
same,Potency,[17],inactive
same,Potency,[18],inactive
same,Potency,[19],inactive
same,Potency,[20],inactive
same,Potency,[1],inactive
